PubChem BioAssay AID1511 (Johns Hopkins Ion Channel Center, 2009)
Screen size: about 310,000 compounds; about 1,600 (0.52%) were called active. The sample as a whole holds a higher share of actives than the screen did. Unmarked numbers belong to inactive results.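 The calls were made as follows: active = activation above the mean of controls blocked by dofetilide plus 5 SD; inactive = the rest.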

These compounds were tested against Voltage-gated inwardly rectifying potassium channel KCNH2 (Homo sapiens) (UniProt Q12809) (assay: hERG rescue from dofetilide block, primary screen, cell-based, CHO-hERG, FluxOR thallium flux, dofetilide IC70 (AID 1511;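 also: thallium influx through hERG after potassium depolarization seen as dye fluorescence rise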)). Settings: dofetilide IC70 present, at 10 µM, stronger effect = higher value.
Chain of Voltage-gated inwardly rectifying potassium channel KCNH2 (Homo sapiens) (Q12809 whole entry, looked up): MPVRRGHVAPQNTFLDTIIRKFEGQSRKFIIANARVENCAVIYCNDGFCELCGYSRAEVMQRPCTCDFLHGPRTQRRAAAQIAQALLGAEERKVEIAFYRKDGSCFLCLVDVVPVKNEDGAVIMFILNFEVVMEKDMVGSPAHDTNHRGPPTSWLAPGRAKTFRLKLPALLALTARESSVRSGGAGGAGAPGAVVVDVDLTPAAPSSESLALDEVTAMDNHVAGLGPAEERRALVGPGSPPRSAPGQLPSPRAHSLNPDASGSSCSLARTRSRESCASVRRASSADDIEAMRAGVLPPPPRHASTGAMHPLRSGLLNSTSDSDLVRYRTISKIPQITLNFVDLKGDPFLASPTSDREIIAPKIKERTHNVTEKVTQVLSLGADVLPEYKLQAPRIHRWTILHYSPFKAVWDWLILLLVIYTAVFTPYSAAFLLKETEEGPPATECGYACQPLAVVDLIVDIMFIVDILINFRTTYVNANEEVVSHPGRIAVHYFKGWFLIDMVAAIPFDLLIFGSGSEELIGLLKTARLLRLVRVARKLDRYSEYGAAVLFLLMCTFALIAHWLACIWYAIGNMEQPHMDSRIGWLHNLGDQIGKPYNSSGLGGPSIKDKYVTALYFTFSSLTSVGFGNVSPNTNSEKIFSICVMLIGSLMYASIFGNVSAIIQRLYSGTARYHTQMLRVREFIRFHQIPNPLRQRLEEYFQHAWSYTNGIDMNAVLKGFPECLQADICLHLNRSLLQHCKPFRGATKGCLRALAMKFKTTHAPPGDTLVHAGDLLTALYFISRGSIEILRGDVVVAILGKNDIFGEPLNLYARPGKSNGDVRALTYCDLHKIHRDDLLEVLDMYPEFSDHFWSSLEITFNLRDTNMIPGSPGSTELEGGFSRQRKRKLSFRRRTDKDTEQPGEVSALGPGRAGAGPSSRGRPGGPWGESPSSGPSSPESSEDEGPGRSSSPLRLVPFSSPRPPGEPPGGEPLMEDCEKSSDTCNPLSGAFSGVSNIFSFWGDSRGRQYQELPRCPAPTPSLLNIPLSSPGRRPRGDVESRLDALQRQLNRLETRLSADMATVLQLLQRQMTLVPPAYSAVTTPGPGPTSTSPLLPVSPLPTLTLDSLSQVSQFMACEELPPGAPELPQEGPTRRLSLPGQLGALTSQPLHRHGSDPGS

| SMILES | activation (rescue from dofetilide block), less the hit threshold |
| --- | --- |
| CCOc1cc(CNn2c(C)nnc2SCC(=O)NC(C)(C)C)ccc1OCC(=O)NC(C)(C)C | -9.51% |
| Fc1ccc2nc(Nc3nc4c(s3)CCCC4)sc2c1 | 10.5% (active) |
| N#CC1=C(N)N(c2ccc(F)cc2)C(=O)C1 | 3.49% |
| C=CCc1cc(S(=O)(=O)c2ccc(O)c(CC=C)c2)ccc1O | -8.79% |
| Cc1ccc2c(c1)N(S(=O)(=O)c1cc(-c3cc(C)no3)ccc1C)CCO2 | -7.78% |
| C/C(CC(=O)Nc1ccc(Cl)cc1)=N\NC(=O)C(=O)NCCO | -8.82% |
| CS(=O)(=O)N(Cc1nc2sc3c(c2c(=O)[nH]1)CCCC3)C1CCCCC1 | -10.9% |
| Cc1nc2ccc(C(=O)O)cc2[nH]1 | 6.97% (active) |
| Cc1c(CN2CCC(CO)(CCOc3ccccc3)CC2)[nH]c2ccc(Cl)cc12 | -21.9% |
| OC1CN=C2Sc3ccccc3N2C1 (stereo unspecified) | 4.61% (active) |
| O=C(NCc1ccccn1)c1c(O)c2c([nH]c1=O)CCCC2 | -0.66% |
| O=C(O)c1ccccc1-c1ccccc1C(=O)NCCc1ccccc1 | -5.86% |
| CCOC(=O)N1CCN(C(=O)c2ccc(CN(c3ccc(C)c(C)c3)S(C)(=O)=O)cc2)CC1 | 4.64% (active) |
| CC(C)C(NC(=O)c1ccc(Cl)cc1)C(=O)O (stereo unspecified) | -8.13% |
| COc1ccc(COC(=O)N/N=C(\C)CC(=O)Nc2ccc(Cl)cc2)cc1 | -11.8% |
| O=[N+]([O-])c1ccccc1S(=O)(=O)Nc1cccc2cccnc12 | -0.19% |
| N/C(=N\OC(=O)CC1CCCCC1)c1ccccc1 | -5.76% |
| COc1ccc2oc(N)c(C=O)c(=O)c2c1 | -3.18% |
| Cc1ccc(/C=N/NC(=O)c2cc3ccccc3cc2O)o1 | 41.5% (active) |
| CCN1CCN(C(=O)c2ccc(CN(c3ccc(C)c(C)c3)S(C)(=O)=O)cc2)CC1 | -6.12% |
| Cc1cc(C)c2nc(NC(=O)C3CCCO3)sc2c1 (stereo unspecified) | 5.12% (active) |
| O=c1c2cc(Br)ccc2nc(-c2cccc(Cl)c2)n1O | 59% (active) |
| Cc1ccc(NNC(=O)c2c(F)cccc2Cl)cc1Cl | -7.77% |
| Cc1n[nH]c(=O)c2c(NC(=O)COC(=O)c3ncc(Cl)c(Cl)c3Cl)oc(C)c12 | -12.6% |

| SMILES | activation (rescue from dofetilide block), less the hit threshold |
| --- | --- |
| COC(=O)c1cccc(-n2[nH]nnc2=S)c1 | -7.53% |
| CN(C)CCCn1c(=O)n(Cc2ccccc2)c(=O)c2c3c(sc21)CCCCC3 | -10.2% |
| O=C(CN(CC1CCCO1)C(=O)CNS(=O)(=O)c1ccccc1)NCc1ccccc1 (stereo unspecified) | -7.03% |
| CCCCCN1CC(O)=C(c2ccccc2)C1=N | 5.35% (active) |
| O=C(CSc1ccccn1)N1CCN(S(=O)(=O)c2ccc(Cl)cc2)CC1 | -10.1% |
| CCOC(=O)c1c(NC(=S)NC)sc2c1CCCC2 | 28.9% (active) |
| COc1ccc(CCNC(=O)C(=O)Nc2ccc3nc4n(c(=O)c3c2)CCCCC4)cc1OC | -11.8% |
| CCSc1ccccc1C(=O)NCc1ccc(OC)cc1 | 0.47% |
| O=C1c2cccnc2C(=O)N1Cc1cccs1 | -8.43% |
| O=Cc1c(NCCc2cccc(F)c2)c2ccccc2[nH]c1=O | -6.93% |
| CCOC(=O)CCCN1CC(O)=C(c2nc3ccccc3s2)C1=N | -12% |
| CCC1(C)Cc2c(sc3nc(SC)[nH]c(=O)c23)CO1 (stereo unspecified) | -9.23% |
| Cc1nc(-c2ccc(Cl)cc2)sc1C(=O)NN | -10.7% |
| O=C1CCN(CCCc2ccccc2)CCN1CCO | 5.3% (active) |
| CCC(=O)Nc1cccc(NC(=O)CSc2nnnn2C2CCCC2)c1 | -7.7% |
| CCOc1ccc(N=C2NC(=O)S/C2=C\c2ccc(O)cc2)cc1 | -4.52% |
| O=C(/C=C/c1cccs1)NCc1cccnc1 | -8.68% |
| COc1ccc(CNS(=O)(=O)c2cc(-c3cc(C)no3)ccc2C(C)C)cc1 | -6.05% |
| CCOC(=O)N1CCC(NC(=O)c2ccc3nc(N4CCOCC4)sc3c2)CC1 | -5.7% |
| CCCN(C(=O)CSc1nnnn1C)c1c(N)n(Cc2ccccc2)c(=O)[nH]c1=O | -7.93% |
| CCC1(C)Cc2c(sc3[nH]c(=S)n(Cc4ccccc4)c(=O)c23)CO1 (stereo unspecified) | 32.2% (active) |
| O=C(Cn1ccc2cc(S(=O)(=O)N3CCCC3)ccc21)NCc1ccccc1 | -5.85% |
| O=C1CCCC2=C1C(c1ccccc1)n1c(s/c(=C/c3cccc(F)c3)c1=O)=N2 (stereo unspecified) | 5.71% (active) |
| Cc1ccc(CNC(=O)CCNS(=O)(=O)c2cccc3nonc23)cc1 | -9.61% |

| SMILES | activation (rescue from dofetilide block), less the hit threshold |
| --- | --- |
| Cc1ccc2c(c1)nnc1nnc(SCC(=O)O)n12 | 1.69% |
| Cc1ccc(C(C)C)cc1OCC(=O)Nc1ccccc1N1CCCC1 | -20.3% |
| CCC1OC(c2ccc([N+](=O)[O-])cc2)=Nc2ccccc21 (stereo unspecified) | -15.1% |
| O=C(CN1CCN(S(=O)(=O)c2cc(Cl)ccc2Cl)CC1)c1ccc(O)c(O)c1 | -1.99% |
| COC(=O)c1sc(NC(=O)c2csc3c2CCCC3)nc1C | -6.43% |
| CCN(CC)c1ccc(C(=O)c2cnc(/N=C/N(C)C)s2)cc1 | -22% |
| Cn1c(SCC(=O)N2CCOCC2)nnc1-c1ccc(NC(=O)c2ccccc2F)cc1 | 6.37% (active) |
| N=c1oc2ccccc2cc1C(=O)N/N=C/c1ccccc1 | -8.66% |
| CCOc1ccc2nc(N(CCCN(C)C)C(=O)c3ccc(C(=O)c4ccccc4)cc3)sc2c1 | -26.7% |
| C=CCN1C(=O)C(Cc2ccc(OCC)cc2)SC1=Nc1ccc(C(=O)O)cc1 (stereo unspecified) | 5.1% (active) |
| CCOc1ccc(N=C2SC(C(=O)O)CC(=O)N2C)cc1 (stereo unspecified) | -10.3% |
| COc1cc(Br)cc(/C=N/c2ncn[nH]2)c1O | -7.59% |
| COc1ccc(CC(=O)N2N=C(C)CC2(O)C(F)(F)F)cc1 (stereo unspecified) | -4.8% |
| O=C(Nc1ccc(OCC(=O)N2CCOCC2)cc1)c1cc(F)c(F)cc1Cl | -9.32% |
| CCCc1nc2sc3c(c2c(=O)n1NC(=O)CCCl)CCCC3 | -1.21% |
| CCCCn1c(N)c(N(CCOC)C(=O)c2sc3ccccc3c2Cl)c(=O)[nH]c1=O | -2.36% |
| O=[N+]([O-])c1ccc(N2CCN(c3ccc(F)cc3)CC2)cn1 | -4.38% |
| CCOC(=O)c1cc(-c2ccc(Cl)s2)nc2c1c(C)nn2C | -9.55% |
| Nc1nc(-c2ccccc2)cc(-c2ccccc2)n1 | -6.21% |
| CCO[C@H]1OC(C(=O)O)=C[C@@H](C2CCCCC2)[C@@H]1CCCO | -4.25% |
| O=C1c2ccccc2C(=O)N1CCCc1nc(-c2ccccc2)no1 | -6.67% |
| CCOc1ccc(C(C)=O)cc1COC(=O)CNC(=O)c1cccs1 | -15.3% |
| CCOc1ccc2nc(/N=C/c3nc(-c4ccccc4)oc3O)sc2c1 | 17.1% (active) |
| O=C(NC(=S)NC1CCCCC1)c1ccc(Cl)cc1 | -1.76% |

| SMILES | activation (rescue from dofetilide block), less the hit threshold |
| --- | --- |
| CCCN(CCC)S(=O)(=O)c1ccc(C(=O)NNC(=O)c2cc(OC)c(OC)c(OC)c2)cc1 | -5.35% |
| CC12c3ccccc3C(c3ccccc31)C1C(=O)N(Cc3cccnc3)C(=O)C12 (stereo unspecified) | -9.37% |
| CC(C)c1ccc(S(=O)(=O)NC2CCCC2)cc1 | -6% |
| Cc1ccc(S(=O)(=O)N(CC(=O)NCc2ccco2)c2ccccc2C)cc1 | -7.72% |
| Cc1ccc(N(CC(=O)Nc2cc(C)cc(C)c2)S(=O)(=O)c2cccc3nonc23)cc1 | 4.86% (active) |
| O=C(/C=C/c1ccco1)NC(=S)Nc1ccccc1Br | 0.92% |
| COc1ccc(/C=C2\SC(=N)N(c3ccc(F)cc3)C2=O)cc1 | -2.33% |
| Cc1ccc(N2C(=O)C3N=NN(CC(=O)N4N=C(c5cccc6ccccc56)CC4c4ccccc4)C3C2=O)cc1 (stereo unspecified) | -4.02% |
| CCOC(=O)c1cccc(NC(=O)CN(c2ccc(C)cc2)S(=O)(=O)c2c(C)noc2C)c1 | -0.14% |
| CCOC(=O)c1sc(=S)n2c1[nH]c(=O)c1ccc(C(=O)OC)cc12 | 77.9% (active) |
| COc1ccc(CN2CC[C@H]3C=CC[C@@H](C(=O)N4CCOCC4)[C@H]3C2=O)cc1OC | 5.8% (active) |
| CCN(CC)CCCNC(=O)c1c(O)c2cc(F)cc3c2n(c1=O)C(C)CC3 (stereo unspecified) | -2.1% |
| CCOC(=O)c1c(NC(=O)C2(C)Cc3ccccc3C(=O)O2)sc2c1CCCC2 (stereo unspecified) | -5.83% |
| Cc1cccc(C)c1NC(=O)CS(=O)CC(=O)N1CCN(c2ccccc2)CC1 (stereo unspecified) | -5.6% |
| CCOC(=O)C1CCN(C(=O)COc2cccc3ccccc23)CC1 | -10.3% |
| COc1ccc(C23NCCN2C(=O)c2ccccc23)cc1 (stereo unspecified) | -7.58% |
| O=C1NC(c2ccccc2)Oc2ccccc21 (stereo unspecified) | -10.1% |
| O=S(=O)(NCCCc1ccccc1)c1ccc(Br)cc1 | -3.29% |
| O=C(O)CCCCOn1ccnc1 | -8.74% |
| CCC(C(=O)NC1CCCC1)N(C(=O)Cn1nnc(-c2ccc(C)o2)n1)c1ccc(OC)c(OC)c1 (stereo unspecified) | -1.5% |
| O=C(COC(=O)c1cnc(Cl)c(Cl)c1)NCc1ccco1 | 40.4% (active) |
| Cc1ccc(NS(=O)(=O)c2ccc(C)c(NC(=O)COc3ccc4ccccc4c3)c2)c(C)c1 | -12.4% |
| C=CCN1C=C2C(=O)C(C)(OC(=O)CCc3ccccc3)C(=O)C=C2C=C1c1ccc(C#N)cc1 (stereo unspecified) | -7.84% |
| Cn1cc(S(=O)(=O)N2CCN(c3ccc(F)cc3)CC2)c(=O)n(C)c1=O | -3.11% |
